Experimental data published in PubChem BioAssay (Tox21).
Records with an inconclusive call do not appear. Calls of active or inactive are those of the source. Unless noted, calls come from the whole dose curve.

Assays:
[1] = Nuclear factor erythroid 2-related factor 2/antioxidant responsive element (Nrf2/ARE) small molecule agonists: qHTS cell viability counter screen in human keratinocytes (AID 1919968; active = well fitted curve in the direction sought with a large enough effect in the repeat runs; an effect the other way counts as inactive or inconclusive; note: nearly all actives have a fitted effect of over 55% in size)
Summary of the method: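 Fluorescence read-out from CellTiter-Fluor after 1 h at 37 C. Wells held HaCaT-derived ARE-luciferase reporter cells (1,500/well) treated 23 h with DMSO-dissolved compounds. Run in the same wells as the luciferase agonist read.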

[2] = Nuclear factor erythroid 2-related factor 2/antioxidant responsive element (Nrf2/ARE) small molecule agonists: luciferase reporter gene qHTS assay in human keratinocytes (AID 1919969); note: nearly all actives have a fitted effect of over 35% in size
[3] = biological target: Gonadotropin-releasing hormone receptor (Homo sapiens) (UniProt P30968); assay: Human gonadotropin-releasing hormone receptor (GnRHR) small molecule agonists, calcium flux assay in GnRHR-HEK293 cells (AID 1920063); note: nearly all actives have a fitted effect of over 35% in size
Summary of the method: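 Calcium-dye fluorescence, Ex/Em=480/540, recorded every 1 sec over 3 min after compound addition to GnRHR-HEK293 cells. Cells had been seeded 18 hours earlier and dye-loaded for 1 hour at 37 C. Fifteen concentrations, triplicates.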

[4] = biological target: KiSS-1 receptor (Homo sapiens) (UniProt Q969F8); assay: Human kisspeptin (KISS1R) small molecule agonists, calcium flux assay in KISS1R-HEK293 cells (AID 1920064; active = well fitted curve in the direction sought with a large enough effect in the repeat runs; an effect the other way counts as inactive or inconclusive)
Summary of the method: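 Calcium flux read-out: kinetic fluorescence at Ex/Em=480/540, 1 s intervals over 3 min, after pin-tool compound addition to dye-loaded KISS1R-HEK293 cells. Fifteen concentrations, triplicates.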

[5] = G protein-coupled receptor (GPCR) small molecule agonists, calcium flux assay: HEK293 wild type cell line counter screen (AID 1920065)
Summary of the method: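 Agonist mode; 18 h seeding at 37 C, 1 h dye load at 37 C; compounds pinned from DMSO, ATP as positive control; kinetic fluorescence 480/540 nm, 3 min, 1 s reads; 15 concentrations, triplicate.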

[6] = p53 small molecule agonists, cell-based qHTS assay with human liver microsomes (AID 1963577);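 note: p53 response element beta-lactamase reporter cells with liver microsomes plus NADPH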
Summary of the method: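 p53RE-bla cells; 5 h settle, 37 C/5% CO2; cpd + HLM 0.5 mg/mL + NADPH 0.5 mg/mL (final); 16 h 37 C; LiveBLAzer 2 h RT dark; fluorescence readout.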

[7] = p53 small molecule agonists, cell-based qHTS assay with rat liver microsomes (AID 1963578)
Summary of the method: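 Rat liver microsome activation: microsomes 0.5 mg/mL, NADPH 0.5 mg/mL final; p53RE-bla cells, 16 h 37 C; LiveBLAzer readout, 2 h RT dark.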

[8] = p53 small molecule agonists, cell-based qHTS assay with human liver microsomes: qHTS cell viability counter screen (AID 1963579); note: nearly all actives have a fitted effect of over 45% in size
Summary of the method: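 Luminescent CellTiter-Glo read-out, 30 min at room temperature, gauged cytotoxicity in p53RE-bla cells exposed 16 h at 37 C to DMSO-dissolved compounds with metabolic activation by human liver microsomes and NADPH, each 0.5 mg/mL final.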

[9] = p53 small molecule agonists, cell-based qHTS assay with rat liver microsomes: qHTS cell viability counter screen (AID 1963580); note: nearly all actives have a fitted effect of over 45% in size
Summary of the method: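 Rat liver microsome (0.5 mg/mL final) and NADPH (0.5 mg/mL final) co-incubation with compounds for 16 h at 37 C on HCT-116 p53RE-bla cells; cytotoxicity taken from intracellular ATP luminescence.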

[10] = p53 small molecule agonists, cell-based qHTS assay: qHTS cell viability counter screen (AID 1963581); note: nearly all actives have a fitted effect of over 45% in size
Summary of the method: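 Cytotoxicity read-out: ATP-based luminescence (CellTiter-Glo, 30 min RT) measured in the same wells as the p53 reporter assay, HCT-116 p53RE-bla cells, 16 h compound exposure at 37 C.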

[11] = p53 small molecule agonists, cell-based qHTS assay (AID 1963582; active = well fitted activation curve with a large enough effect in the signal ratio in the repeat runs, not every such curve was filed as active; the % refers to the signal ratio)
Summary of the method: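 Fluorescence intensity read-out of a beta-lactamase reporter under a p53 response element. Cells were exposed to DMSO-dissolved compounds for 16 h at 37 C, then developed with FRET substrate for 2 h at RT.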

[12] = cAMP Responsive Elements (CRE) small molecule antagonists, cell-based qHTS assay (AID 1963591; active = well fitted inhibition curve with a large enough effect in the signal ratio in the repeat runs, not every such curve was filed as active; the % refers to the signal ratio)
Summary of the method: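 HEK293T CRE-bla; 18 h preincubation; compound pin-transfer; NKH477 0.25 uM final, 3 h, 37 C; LiveBLAzer FRET substrate 2 h RT.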

[13] = biological target: Beta-2 adrenergic receptor (Homo sapiens) (UniProt P07550); assay: Adrenergic beta2 receptor (ADRB2) small molecule antagonists, cell-based qHTS assay (AID 1963592); note: series mostly up to about 92 µM; nearly all actives have a fitted effect of over 50% in size
Summary of the method: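 Assay format: CHO-ADRB2 cells, 18-20hr seeding at 37C/5% CO2, then compound plus 1nM isoproterenol agonist mix for 0.5hr RT. Homogeneous time-resolved fluorescence cAMP detection after 1hr, expressed as 665/615 nm ratio.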

[14] = biological target: Beta-2 adrenergic receptor (Homo sapiens) (UniProt P07550); assay: Adrenergic beta2 receptor (ADRB2) small molecule agonists, cell-based qHTS assay (AID 1963593);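 note: CHO cells stably overexpressing human ADRB2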
Summary of the method: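 CHO cells stably over-expressing ADRB2 were plated overnight at 37C, then dosed with compounds plus a stimulation mix containing 100uM IBMX and 25uM Ro-20-1724 for 0.5hr at room temperature. cAMP was measured by HTRF competition, 1hr.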

[15] = biological target: D(2) dopamine receptor (Homo sapiens) (UniProt P14416); assay: Dopamine D2 receptor (DRD2) small molecule agonists, cell-based qHTS assay (AID 1963594); note: nearly all actives have a fitted effect of over 35% in size
Summary of the method: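 cAMP accumulation in DRD2-HEK293 cells measured by HTRF after 1 h detection; compounds added 10 min before NKH477 (200nM […]) forskolin-analogue stimulation, 30 min at room temperature, with Ro20-1724 present at 0.1 mM final.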

[16] = biological target: D(2) dopamine receptor (Homo sapiens) (UniProt P14416); assay: Dopamine D2 receptor (DRD2) small molecule antagonists, cell-based qHTS assay (AID 1963595; active = well fitted inhibition curve with a large enough effect in the signal ratio in the repeat runs, with a control signal flat; the % refers to the signal ratio)
Summary of the method: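 Readout: HTRF cAMP, cAMP-d2 competing with cellular cAMP for anti-cAMP cryptate, read after 1 h. Cells: DRD2-HEK293. Conditions: 0.1 mM Ro20-1724, 12 nM quinpirole, 200 nM NKH477, 30 min RT.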

[17] = biological target: 5-hydroxytryptamine receptor 2A (Homo sapiens) (UniProt P28223); assay: 5-hydroxytryptamine receptor 2A (HTR2A) small molecule antagonists, cell-based qHTS assay (AID 1963586); note: nearly all actives have a fitted effect of over 45% in size
Summary of the method: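 CHO cells stably expressing human HTR2A were plated for 18 h at 37 C, then loaded with calcium dye for 1 h. Compounds were preincubated 5 min at room temperature before DOI (4 nM solution) was added. Kinetic fluorescence was read for 3 min.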

[18] = biological target: 5-hydroxytryptamine receptor 2A (Homo sapiens) (UniProt P28223); assay: 5-hydroxytryptamine receptor 2A (HTR2A) small molecule agonists, cell-based qHTS assay (AID 1963587); note: nearly all actives have a fitted effect of over 30% in size
Summary of the method: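 Kinetic calcium-flux fluorescence (2 min, 1 sec intervals) after compound addition in agonist mode. HTR2A-CHO cells were cultured 18 h, then dye-loaded 1 h at 37 C.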

[19] = cAMP Responsive Elements (CRE) small molecule agonists, cell-based qHTS assay (AID 1963590)
Summary of the method: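 Beta-lactamase reporter readout: LiveBLAzer B/G FRET substrate, 2 h at room temperature, added after 3 h compound treatment of CRE-bla HEK 293T cells at 37 C/5% CO2.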

[20] = biological target: Muscarinic acetylcholine receptor M1 (Homo sapiens) (UniProt P11229); assay: Cholinergic receptor muscarinic 1 (CHRM1) small molecule agonists, cell-based qHTS assay (AID 1963589); note: nearly all actives have a fitted effect of over 35% in size
Summary of the method: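 Calcium flux read-out: kinetic fluorescence at 1 sec intervals after pin-tool compound addition to dye-loaded CHRM1-CHO cells (human M1). Agonist mode; 15 concentrations tested in triplicate independent runs.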

Measured: Potency

Sequence of D(2) dopamine receptor (Homo sapiens) (P14416 whole entry, looked up): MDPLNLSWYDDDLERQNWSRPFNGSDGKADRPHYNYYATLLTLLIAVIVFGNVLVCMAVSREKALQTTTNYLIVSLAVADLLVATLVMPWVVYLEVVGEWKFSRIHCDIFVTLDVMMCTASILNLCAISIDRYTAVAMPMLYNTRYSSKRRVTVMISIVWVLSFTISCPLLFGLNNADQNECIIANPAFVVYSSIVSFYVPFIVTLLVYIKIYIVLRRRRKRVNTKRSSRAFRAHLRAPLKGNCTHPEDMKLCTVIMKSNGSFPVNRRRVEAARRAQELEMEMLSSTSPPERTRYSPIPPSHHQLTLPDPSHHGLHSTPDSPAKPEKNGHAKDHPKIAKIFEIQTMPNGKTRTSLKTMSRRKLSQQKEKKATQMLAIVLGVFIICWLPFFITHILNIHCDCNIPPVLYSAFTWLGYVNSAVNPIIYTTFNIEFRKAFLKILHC
Sequence of Muscarinic acetylcholine receptor M1 (Homo sapiens) (P11229 whole entry, looked up): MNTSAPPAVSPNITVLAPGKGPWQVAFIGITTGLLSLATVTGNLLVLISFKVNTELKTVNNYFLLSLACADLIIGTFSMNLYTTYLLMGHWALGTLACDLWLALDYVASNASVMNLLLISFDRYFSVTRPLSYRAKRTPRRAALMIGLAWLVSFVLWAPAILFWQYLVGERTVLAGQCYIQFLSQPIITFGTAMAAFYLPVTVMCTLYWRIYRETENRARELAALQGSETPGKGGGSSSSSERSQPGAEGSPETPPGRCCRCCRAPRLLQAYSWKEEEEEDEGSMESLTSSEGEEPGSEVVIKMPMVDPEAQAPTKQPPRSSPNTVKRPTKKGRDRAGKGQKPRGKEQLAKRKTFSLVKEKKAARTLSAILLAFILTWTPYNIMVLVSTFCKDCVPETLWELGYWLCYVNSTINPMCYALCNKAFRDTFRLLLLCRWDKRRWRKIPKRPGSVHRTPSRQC
Sequence of Gonadotropin-releasing hormone receptor (Homo sapiens) (P30968 whole entry, looked up): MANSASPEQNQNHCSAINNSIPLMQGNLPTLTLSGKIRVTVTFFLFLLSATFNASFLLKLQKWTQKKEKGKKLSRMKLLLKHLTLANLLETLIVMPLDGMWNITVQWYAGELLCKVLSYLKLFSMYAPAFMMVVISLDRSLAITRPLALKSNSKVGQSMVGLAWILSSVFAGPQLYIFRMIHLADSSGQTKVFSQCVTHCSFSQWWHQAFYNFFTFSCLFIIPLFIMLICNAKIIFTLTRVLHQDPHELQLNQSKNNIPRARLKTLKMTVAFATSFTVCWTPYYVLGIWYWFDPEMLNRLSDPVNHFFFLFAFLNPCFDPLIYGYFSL
Sequence of 5-hydroxytryptamine receptor 2A (Homo sapiens) (P28223 whole entry, looked up): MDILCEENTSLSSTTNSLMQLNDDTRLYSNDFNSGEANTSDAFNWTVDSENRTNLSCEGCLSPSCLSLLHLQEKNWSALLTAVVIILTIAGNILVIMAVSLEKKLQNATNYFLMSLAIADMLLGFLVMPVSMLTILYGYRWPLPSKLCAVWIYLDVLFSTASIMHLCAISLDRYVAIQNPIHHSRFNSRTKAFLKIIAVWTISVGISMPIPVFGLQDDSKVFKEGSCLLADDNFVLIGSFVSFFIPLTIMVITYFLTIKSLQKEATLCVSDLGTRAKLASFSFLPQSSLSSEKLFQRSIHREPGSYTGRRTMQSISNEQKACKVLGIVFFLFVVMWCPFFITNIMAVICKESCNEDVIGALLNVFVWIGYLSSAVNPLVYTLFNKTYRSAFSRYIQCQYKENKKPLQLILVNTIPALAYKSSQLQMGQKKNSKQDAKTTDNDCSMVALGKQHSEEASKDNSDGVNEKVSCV
Sequence of Beta-2 adrenergic receptor (Homo sapiens) (P07550 whole entry, looked up): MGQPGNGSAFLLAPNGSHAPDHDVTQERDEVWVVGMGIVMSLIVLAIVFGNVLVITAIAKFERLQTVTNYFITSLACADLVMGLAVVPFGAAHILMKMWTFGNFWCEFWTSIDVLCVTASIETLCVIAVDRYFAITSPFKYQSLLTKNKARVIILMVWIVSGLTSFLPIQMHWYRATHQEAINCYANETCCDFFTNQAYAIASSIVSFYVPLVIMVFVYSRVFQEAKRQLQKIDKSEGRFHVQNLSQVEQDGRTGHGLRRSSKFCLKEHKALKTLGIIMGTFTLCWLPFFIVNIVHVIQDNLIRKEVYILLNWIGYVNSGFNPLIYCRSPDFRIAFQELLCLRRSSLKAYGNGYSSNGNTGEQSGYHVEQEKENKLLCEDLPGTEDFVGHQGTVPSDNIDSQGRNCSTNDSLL
Sequence of KiSS-1 receptor (Homo sapiens) (Q969F8 whole entry, looked up): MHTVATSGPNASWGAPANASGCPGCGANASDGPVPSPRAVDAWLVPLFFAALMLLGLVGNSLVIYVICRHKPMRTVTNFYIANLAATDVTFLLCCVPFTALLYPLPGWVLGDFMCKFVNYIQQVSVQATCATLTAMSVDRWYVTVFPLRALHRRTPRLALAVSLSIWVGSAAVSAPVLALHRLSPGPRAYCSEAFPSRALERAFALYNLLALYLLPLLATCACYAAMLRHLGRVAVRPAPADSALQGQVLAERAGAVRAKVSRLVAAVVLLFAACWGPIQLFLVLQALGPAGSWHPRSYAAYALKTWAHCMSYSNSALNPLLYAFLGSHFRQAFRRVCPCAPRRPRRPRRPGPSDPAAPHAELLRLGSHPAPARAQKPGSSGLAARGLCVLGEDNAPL

C[C@]12C=CC(=O)C=C1CC[C@H]1[C@@H]3C[C@@H](O)[C@](O)(C(=O)CO)[C@@]3(C)C[C@H](O)[C@@]12F
not listed: [17] | [18] | [19] | [20]
inactive: all other assays above

CCCCC(CC)COC(=O)CS (stereo not given)
not listed: [11] | [14] | [20]
inactive: all other assays above

CC(C)OP(=O)(CP(=O)(OC(C)C)OC(C)C)OC(C)C
not listed: [11]
inactive: all other assays above

Cc1ccc(S(=O)(=O)NCl)cc1
not listed: [10]
inactive: all other assays above

CCCCCCCCC/C=C/CC1CC(=O)OC1=O (stereo not given)
not listed: [11] | [17] | [20]
inactive: all other assays above

CCCc1c(OCCCCc2nn[nH]n2)ccc(C(C)=O)c1O
not listed: [11] | [12] | [14] | [15] | [16] | [19]
inactive: all other assays above

COc1ccc([N+](=O)[O-])cc1N
not listed: [11] | [15]
inactive: all other assays above
